PubChem BioAssay (Tox21)
Values without a mark were called inactive. Records with an inconclusive call do not appear. Entries that show only a call come without a potency. Calls of active or inactive are those of the source. Calls follow the shape of the dose curve; as a rule, active = well fitted curve in the direction sought with a large enough effect in the repeat runs; inconclusive = weak or mixed curves; inactive = no such curve, though single readings can be large; an effect the other way counts as inactive or inconclusive.

What was measured:
[1] = Caspase-3/7 induction in CHO-K1 cells by small molecules, qHTS assay (AID 1346980); also: nearly all actives have a fitted effect of over 15% in size
Procedure, shortened: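 Wild-type CHO-K1 cells exposed to compounds for 17hr at 37 C, 5% CO2. Caspase-3/7 activity then measured by Caspase-Glo 3/7 luminescence after 30min at room temperature.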

[2] = Caspase-3/7 induction in HepG2 cells by small molecules, qHTS cell viability counter screen (AID 1346981); also: nearly all actives have a fitted effect of over 30% in size; also: potency is read from the fitted curve at half-maximal effect; as to activity change, negative = cytotoxicity: series mostly up to about 92 µM
Procedure, shortened: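 CellTiter-Fluor fluorescence measured viability in the same wells used for Caspase-Glo 3/7. HepG2 (wild type) at 2,000 cells/well were pre-incubated 5 hr, dosed, and given reagent at 16 hr, with 1 hr further at 37C.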

[3] = target: Nuclear receptor subfamily 1 group I member 2 (Homo sapiens) (UniProt O75469); test: Human pregnane X receptor (PXR) small molecule agonists, qHTS assay (AID 1346982); also: nearly all actives have a fitted effect of over 35% in size; also: potency is read from the fitted curve at half-maximal effect
Procedure, shortened: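 Agonist mode: luminescence from ONE-Glo after 24 h compound exposure at 37C in HepG2 cells carrying hPXR-responsive CYP3A4 luciferase, plated in charcoal-stripped serum medium 5 h beforehand.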

[4] = target: Nuclear receptor subfamily 1 group I member 2 (Rattus norvegicus) (UniProt Q9R1A7); test: Rat pregnane X receptor (rPXR) activation by small molecules, qHTS assay (AID 1346983); settings: rPXR luciferase reporter cells, One-Glo luminescence, 24 h; max activation: stronger effect = higher value; also: nearly all actives have a fitted effect of over 20% in size
Procedure, shortened: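 Cell-based rPXR activation assay: rPXR cells, 2,000 per well, rested 5hr at 37 C, then exposed to compounds in DMSO for 24 hr at 37 C. Luciferase activity read by One-Glo luminescence after 30 min at room temperature.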

[5] = target: Nuclear receptor subfamily 1 group I member 2 (Homo sapiens) (UniProt O75469); test: CYP3A4 induction through human pregnane X receptor (PXR) by small molecules, qHTS assay (AID 1346984); also: nearly all actives have a fitted effect of over 40% in size
Procedure, shortened: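 Read-out is luminescence after One-Glo addition, following a 3 hr, 37C incubation with Luciferin-IPA CYP3A4 substrate (3uM final). Before that, compounds were on DPX-2 cells (HepG2 co-transfected with PXR element plus CYP3A4-promoter luciferase) for 24 hr at 37C.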

[6] = target: Nuclear receptor subfamily 1 group I member 2 (Homo sapiens) (UniProt O75469); test: Human pregnane X receptor (PXR) activation by small molecules, qHTS assay (AID 1346985); also: nearly all actives have a fitted effect of over 40% in size
Procedure, shortened: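 DPX-2 cells (HepG2 co-transfected with a PXR response element and a CYP3A4-promoter luciferase construct) were seeded at 2,000 per well, rested 5 hr at 37C, then exposed to DMSO-dissolved compounds for 24 hr. Activation was read as luciferase luminescence.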

[7] = target: Cytochrome P450 2C19 (Homo sapiens) (UniProt P33261); test: Cytochrome P450 Family 2 Subfamily C Member 19 (CYP2C19) small molecule antagonists: luciferase reporter qHTS assay (AID 1671197); also: nearly all actives have a fitted effect of over 65% in size; also: potency is read from the fitted curve at half-maximal effect; as to activity change, negative = inhibition: series mostly up to about 120 µM
Procedure, shortened: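 Luminescent readout of CYP2C19 activity: luciferin product detected 20 min after adding detection reagent. Before that, compound and enzyme-substrate mix preincubated 10 min at room temperature; NADPH-regenerating system started a 1 h, 37C reaction. Ketoconazole as positive control.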

[8] = target: Cytochrome P450 2C9 (Homo sapiens) (UniProt P11712); test: Cytochrome P450 Family 2 Subfamily C Member 9 (CYP2C9) small molecule antagonists: luciferase reporter qHTS assay (AID 1671198); also: nearly all actives have a fitted effect of over 50% in size; also: potency is read from the fitted curve at half-maximal effect; as to activity change, negative = inhibition: series mostly up to about 120 µM
Procedure, shortened: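 P450-Glo proluciferin substrate with CYP2C9 enzyme; 10 min RT preincubation, then NADPH regeneration 1 h at 37C; luciferin detection reagent 20 min RT, luminescence in relative luminescence units.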

[9] = target: Cytochrome P450 1A2 (Homo sapiens) (UniProt P05177); test: Cytochrome P450 Family 1 Subfamily A Member 2 (CYP1A2) small molecule antagonists: luciferase reporter qHTS assay (AID 1671199); also: nearly all actives have a fitted effect of over 50% in size; also: potency is read from the fitted curve at half-maximal effect; as to activity change, negative = inhibition: series mostly up to about 120 µM
Procedure, shortened: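 Luminescence from luciferin formed by CYP1A2 from a proluciferin substrate, read 20 min after detection reagent. Compound was pre-incubated 10 min with enzyme-substrate, and reaction started with NADPH regeneration solution for 1 h at room temperature; furafylline control.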

[10] = target: Voltage-gated inwardly rectifying potassium channel KCNH2 (Homo sapiens) (UniProt Q12809); test: Human Ether-a-go-go-Related Gene (hERG) channel small molecule antagonists: fluorescence cell-based qHTS assay (AID 1671200);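 also: hERG-expressing U2OS cells given a thallium stimulus after FluxOR II dye loading; series mostly up to about 77 µM; nearly all actives have a fitted effect of over 50% in size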
Procedure, shortened: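 Cell line hERG-U2OS; dye FluxOR II, 1 h RT dark; Tl+ stimulus; ex 480/em 540 nm, read each second for 2 min.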

[11] = target: Cytochrome P450 3A4 (Homo sapiens) (UniProt P08684); test: Cytochrome P450 Family 3 Subfamily A Member 4 (CYP3A4) small molecule antagonists: luciferase reporter qHTS assay (AID 1671201); also: series mostly up to about 120 µM; nearly all actives have a fitted effect of over 50% in size
Procedure, shortened: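 Room-temperature assay throughout: 10 min compound–enzyme/substrate preincubation, 1 h reaction after NADPH regeneration solution, 20 min detection. Luciferin formed from proluciferin substrate is quantified by luminescence.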

[12] = target: Cytochrome P450 2D6 (Homo sapiens) (UniProt P10635); test: Cytochrome P450 Family 2 Subfamily D Member 6 (CYP2D6) small molecule antagonists: luciferase reporter qHTS assay (AID 1671196); also: nearly all actives have a fitted effect of over 50% in size; also: potency is read from the fitted curve at half-maximal effect; as to activity change, negative = inhibition: series mostly up to about 120 µM
Procedure, shortened: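 CYP2D6 activity was followed as luminescence from its luciferin product after a 1 h NADPH-driven reaction at room temperature. Enzyme-substrate mix and compound were pre-incubated for 10 min, and the signal was read 20 min after adding detection reagent.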

Sequence of Cytochrome P450 2C9 (Homo sapiens) (P11712 whole entry, looked up): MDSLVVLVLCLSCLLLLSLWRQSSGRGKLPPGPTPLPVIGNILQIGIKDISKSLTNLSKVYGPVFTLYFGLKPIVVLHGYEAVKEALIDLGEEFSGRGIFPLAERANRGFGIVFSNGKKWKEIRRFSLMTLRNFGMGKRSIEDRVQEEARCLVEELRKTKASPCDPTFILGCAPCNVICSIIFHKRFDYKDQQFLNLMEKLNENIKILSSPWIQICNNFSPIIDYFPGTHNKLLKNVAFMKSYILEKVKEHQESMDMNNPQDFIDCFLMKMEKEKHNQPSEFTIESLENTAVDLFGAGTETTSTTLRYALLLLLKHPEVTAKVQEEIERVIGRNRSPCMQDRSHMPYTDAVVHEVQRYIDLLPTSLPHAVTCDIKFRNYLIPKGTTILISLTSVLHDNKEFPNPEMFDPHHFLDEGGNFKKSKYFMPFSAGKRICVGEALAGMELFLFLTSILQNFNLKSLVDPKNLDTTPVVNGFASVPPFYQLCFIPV
Sequence of Cytochrome P450 2D6 (Homo sapiens) (P10635 whole entry, looked up): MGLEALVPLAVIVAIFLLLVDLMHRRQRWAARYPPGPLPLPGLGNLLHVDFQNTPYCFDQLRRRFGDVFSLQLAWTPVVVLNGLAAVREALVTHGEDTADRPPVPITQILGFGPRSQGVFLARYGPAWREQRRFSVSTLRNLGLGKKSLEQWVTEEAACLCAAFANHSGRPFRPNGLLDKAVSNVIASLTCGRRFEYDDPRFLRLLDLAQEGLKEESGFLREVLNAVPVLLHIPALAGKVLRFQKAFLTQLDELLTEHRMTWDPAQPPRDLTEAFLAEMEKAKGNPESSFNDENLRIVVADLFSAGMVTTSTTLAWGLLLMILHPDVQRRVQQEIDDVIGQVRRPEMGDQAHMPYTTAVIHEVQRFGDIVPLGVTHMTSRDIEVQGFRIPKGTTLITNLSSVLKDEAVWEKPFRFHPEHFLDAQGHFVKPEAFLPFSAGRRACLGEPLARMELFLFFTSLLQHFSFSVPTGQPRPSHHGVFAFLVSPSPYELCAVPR
Sequence of Cytochrome P450 1A2 (Homo sapiens) (P05177 whole entry, looked up): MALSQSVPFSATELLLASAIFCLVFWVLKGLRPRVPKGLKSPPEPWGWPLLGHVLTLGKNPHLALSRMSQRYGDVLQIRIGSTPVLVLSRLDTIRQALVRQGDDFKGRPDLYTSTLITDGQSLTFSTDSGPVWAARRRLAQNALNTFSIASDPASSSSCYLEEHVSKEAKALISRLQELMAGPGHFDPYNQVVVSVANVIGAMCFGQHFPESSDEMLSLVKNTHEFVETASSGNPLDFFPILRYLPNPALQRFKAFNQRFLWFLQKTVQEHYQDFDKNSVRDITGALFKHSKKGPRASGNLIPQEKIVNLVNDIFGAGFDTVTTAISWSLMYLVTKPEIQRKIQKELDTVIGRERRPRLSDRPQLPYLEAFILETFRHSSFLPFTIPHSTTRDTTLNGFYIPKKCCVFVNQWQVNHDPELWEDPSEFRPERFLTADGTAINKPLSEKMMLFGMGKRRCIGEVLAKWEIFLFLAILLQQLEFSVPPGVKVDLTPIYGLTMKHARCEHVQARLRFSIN
Sequence of Nuclear receptor subfamily 1 group I member 2 (Rattus norvegicus) (Q9R1A7 whole entry, looked up): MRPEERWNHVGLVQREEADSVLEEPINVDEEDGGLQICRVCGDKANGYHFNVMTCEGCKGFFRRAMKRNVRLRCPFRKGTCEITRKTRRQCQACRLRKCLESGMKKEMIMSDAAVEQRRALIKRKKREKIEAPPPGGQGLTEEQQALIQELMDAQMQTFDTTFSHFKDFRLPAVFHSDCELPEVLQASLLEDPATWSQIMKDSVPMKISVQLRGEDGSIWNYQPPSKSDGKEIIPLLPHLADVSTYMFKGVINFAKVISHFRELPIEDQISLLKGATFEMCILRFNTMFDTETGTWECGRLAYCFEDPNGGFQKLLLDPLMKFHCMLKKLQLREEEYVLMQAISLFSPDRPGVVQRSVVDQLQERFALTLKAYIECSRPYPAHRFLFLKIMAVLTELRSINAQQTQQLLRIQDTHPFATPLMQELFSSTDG
Sequence of Cytochrome P450 3A4 (Homo sapiens) (P08684 whole entry, looked up): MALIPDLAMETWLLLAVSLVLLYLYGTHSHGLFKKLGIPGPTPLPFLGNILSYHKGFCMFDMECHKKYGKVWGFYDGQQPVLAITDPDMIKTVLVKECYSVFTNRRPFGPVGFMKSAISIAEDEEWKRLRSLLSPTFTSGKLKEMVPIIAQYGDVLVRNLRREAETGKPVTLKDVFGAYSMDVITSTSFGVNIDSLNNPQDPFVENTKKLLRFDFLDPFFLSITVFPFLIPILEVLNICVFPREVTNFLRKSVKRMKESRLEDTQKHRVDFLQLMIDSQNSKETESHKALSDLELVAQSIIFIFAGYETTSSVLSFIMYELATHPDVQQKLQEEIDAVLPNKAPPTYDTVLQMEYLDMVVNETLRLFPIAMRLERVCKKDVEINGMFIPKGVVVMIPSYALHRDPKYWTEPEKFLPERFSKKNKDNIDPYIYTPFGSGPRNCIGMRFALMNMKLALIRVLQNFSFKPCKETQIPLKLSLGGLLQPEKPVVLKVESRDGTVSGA
Sequence of Voltage-gated inwardly rectifying potassium channel KCNH2 (Homo sapiens) (Q12809 whole entry, looked up): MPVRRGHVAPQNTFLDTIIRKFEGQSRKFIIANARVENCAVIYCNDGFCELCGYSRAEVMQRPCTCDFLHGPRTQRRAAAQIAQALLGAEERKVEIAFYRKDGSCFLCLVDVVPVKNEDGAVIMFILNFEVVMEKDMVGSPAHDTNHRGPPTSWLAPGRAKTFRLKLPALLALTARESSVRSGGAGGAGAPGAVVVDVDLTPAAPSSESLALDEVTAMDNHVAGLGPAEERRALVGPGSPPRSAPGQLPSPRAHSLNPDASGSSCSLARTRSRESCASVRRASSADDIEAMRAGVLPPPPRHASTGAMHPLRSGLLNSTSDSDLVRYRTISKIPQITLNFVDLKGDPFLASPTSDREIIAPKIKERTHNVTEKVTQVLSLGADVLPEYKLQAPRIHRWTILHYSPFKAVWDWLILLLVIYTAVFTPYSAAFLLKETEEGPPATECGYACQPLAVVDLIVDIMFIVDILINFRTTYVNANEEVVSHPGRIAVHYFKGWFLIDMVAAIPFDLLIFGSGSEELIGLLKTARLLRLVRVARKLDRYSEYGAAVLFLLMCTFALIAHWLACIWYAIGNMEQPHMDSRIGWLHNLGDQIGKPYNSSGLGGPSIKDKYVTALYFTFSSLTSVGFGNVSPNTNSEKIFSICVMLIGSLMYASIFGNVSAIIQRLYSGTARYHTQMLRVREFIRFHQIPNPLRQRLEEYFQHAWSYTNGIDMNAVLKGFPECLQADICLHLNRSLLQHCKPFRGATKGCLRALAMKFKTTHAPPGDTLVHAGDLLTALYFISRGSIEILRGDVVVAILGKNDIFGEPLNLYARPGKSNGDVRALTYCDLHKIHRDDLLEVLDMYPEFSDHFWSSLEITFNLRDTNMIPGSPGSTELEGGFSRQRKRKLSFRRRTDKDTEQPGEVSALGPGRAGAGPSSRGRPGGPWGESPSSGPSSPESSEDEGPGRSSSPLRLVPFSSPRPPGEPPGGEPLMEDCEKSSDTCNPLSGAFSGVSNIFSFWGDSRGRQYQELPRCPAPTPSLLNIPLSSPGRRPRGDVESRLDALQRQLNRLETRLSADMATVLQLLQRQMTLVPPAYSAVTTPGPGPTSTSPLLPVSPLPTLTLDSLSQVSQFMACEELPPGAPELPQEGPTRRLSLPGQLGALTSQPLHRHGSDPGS
Sequence of Cytochrome P450 2C19 (Homo sapiens) (P33261 whole entry, looked up): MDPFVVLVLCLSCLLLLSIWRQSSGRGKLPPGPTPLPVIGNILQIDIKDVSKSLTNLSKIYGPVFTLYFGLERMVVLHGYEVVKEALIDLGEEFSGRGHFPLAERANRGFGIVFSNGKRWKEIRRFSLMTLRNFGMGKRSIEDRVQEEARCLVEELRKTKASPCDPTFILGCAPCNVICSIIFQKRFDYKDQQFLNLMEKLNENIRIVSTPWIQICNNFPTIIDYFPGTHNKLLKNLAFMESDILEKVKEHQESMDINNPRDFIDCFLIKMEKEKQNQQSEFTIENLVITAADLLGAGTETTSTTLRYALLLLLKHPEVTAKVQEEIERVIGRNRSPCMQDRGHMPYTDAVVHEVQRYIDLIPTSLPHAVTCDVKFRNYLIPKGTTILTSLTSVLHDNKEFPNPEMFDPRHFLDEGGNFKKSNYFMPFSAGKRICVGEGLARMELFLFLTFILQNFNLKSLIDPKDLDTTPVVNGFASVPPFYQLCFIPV
Sequence of Nuclear receptor subfamily 1 group I member 2 (Homo sapiens) (O75469 whole entry, looked up): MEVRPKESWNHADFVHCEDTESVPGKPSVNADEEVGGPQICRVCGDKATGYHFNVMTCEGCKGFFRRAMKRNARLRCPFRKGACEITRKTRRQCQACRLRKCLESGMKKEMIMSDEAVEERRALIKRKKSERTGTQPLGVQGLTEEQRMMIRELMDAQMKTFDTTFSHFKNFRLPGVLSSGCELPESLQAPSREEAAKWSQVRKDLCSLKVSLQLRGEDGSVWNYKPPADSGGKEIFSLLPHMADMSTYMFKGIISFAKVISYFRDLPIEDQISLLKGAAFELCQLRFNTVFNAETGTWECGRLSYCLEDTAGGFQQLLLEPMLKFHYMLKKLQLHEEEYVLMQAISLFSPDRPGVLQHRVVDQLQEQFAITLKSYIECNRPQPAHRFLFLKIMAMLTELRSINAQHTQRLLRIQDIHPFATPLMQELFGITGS

Row | SMILES | Potency [1] | Potency [2] | Potency [3] | max activation [4] | Potency [5] | Potency [6] | Potency [7] | Potency [8] | Potency [9] | Potency [10] | Potency [11] | Potency [12] | caspase-3/7 activation [1] | activity change, negative = cytotoxicity [2] | activation [3] | activity change, negative = inhibition [12] | activity change, negative = inhibition [10] | activity change, negative = inhibition [11]
1 | COc1ccccc1OC(=O)Oc1ccccc1OC | inactive | inactive | inactive | -1.11% | inactive | inactive | 9.77 µM (active) | inactive | 4.56 µM (active) | inactive | inactive |  |  |  |  |  |  | 
2 | Cn1c(NCCN(CCO)CCCc2ccc([N+](=O)[O-])cc2)cc(=O)n(C)c1=O | inactive | inactive | inactive | -2.3% | inactive | inactive | inactive | inactive | inactive |  | inactive |  |  |  |  |  |  | 
3 | CCN(CC)CCc1nc(-c2ccccc2)no1 | inactive | inactive | inactive | -0.305% | inactive | inactive | inactive | inactive |  | inactive | inactive | 7.76 µM (active) |  |  |  |  |  | 
4 | CC(=O)N(O)CCCCCNC(=O)CCC(=O)N(O)CCCCCNC(=O)CCC(=O)N(O)CCCCCN | inactive | inactive | inactive | -2.68% | inactive | inactive | inactive | inactive | 24.5 µM (active) | inactive | inactive |  |  |  |  |  |  | 
5 | CN(C)CC/C=C1\c2ccccc2COc2ccccc21 | inactive | inactive |  |  |  |  |  |  |  |  |  |  |  |  |  |  |  | 
6 | C=Cc1c(C)c2cc3[nH]c(cc4nc(cc5nc(cc1[nH]2)C(C)=C5CCC(=O)O)C(CCC(=O)O)=C4C)c(C)c3C=C | inactive | 13.3 µM (active) | inactive | -1.27% | inactive | inactive | inactive | inactive | inactive | inactive | inactive |  |  |  |  |  |  | 
7 | Nc1ccc(C(=O)N2CC3CC(CN(Cc4ccccc4)C3)C2)cc1 | inactive | inactive | inactive |  |  |  |  |  |  |  |  |  |  |  |  |  |  | 
8 | CCCCCCCCCO | inactive | inactive | inactive |  |  |  |  |  |  |  |  |  |  |  |  |  |  | 
9 | N=C(N=C(N)N)N1CCOCC1 | inactive | inactive | inactive | -1.18% | inactive | inactive |  | inactive |  | inactive | inactive | inactive |  |  |  |  |  | 
10 | Oc1ccc(C(O)CNCCCCCCNCC(O)c2ccc(O)c(O)c2)cc1O (stereo not drawn) | inactive | inactive | inactive | -3.6% | inactive | inactive | inactive |  |  | inactive | inactive |  |  |  |  |  |  | 
11 | CCN1CCC[C@H]1CNC(=O)c1c(OC)ccc(Br)c1OC | inactive | inactive | inactive | 7.68% | inactive | inactive | inactive | inactive | inactive | inactive | inactive |  |  |  |  |  |  | 
12 | NC[C@H]1O[C@H](O[C@H]2[C@H](O)[C@@H](O[C@H]3O[C@H](CO)[C@@H](O)[C@H](N)[C@H]3O)[C@H](N)C[C@@H]2N)[C@H](O)[C@@H](O)[C@@H]1O |  |  |  | -1% | inactive | inactive |  |  |  |  |  |  | 1.24% [at 8.39 µM] | -2.29% [at 8.39 µM] | 13.1% [at 8.39 µM] | -0.562% [at 10.5 µM] | 0.203% [at 6.97 µM] | 8.95% [at 10.5 µM]
13 | CC(C(=O)O)c1ccc(C(=O)c2ccccc2)s1 (stereo not drawn) | inactive | inactive | 15 µM (active) | 13.7% | inactive | inactive | 4.9 µM (active) | 17.4 µM (active) | 9.11 µM (active) | inactive | inactive | inactive |  |  |  |  |  | 
14 | CC[C@H](C)[C@H](N)C(=O)O | inactive | inactive | inactive | -0.0819% | inactive | inactive | inactive | inactive | inactive | inactive | inactive | inactive |  |  |  |  |  | 
15 | O=C(O)Cc1sc(-c2ccccc2)nc1-c1ccc(Cl)cc1 | inactive | inactive | inactive | 0.948% | inactive | inactive | inactive | 4.9 µM (active) |  | inactive | inactive | inactive |  |  |  |  |  | 
16 | O=C(O)COC(=O)Cc1ccccc1Nc1c(Cl)cccc1Cl | inactive | inactive | inactive | -0.166% | inactive | inactive | inactive | 13.8 µM (active) | inactive | inactive | inactive | inactive |  |  |  |  |  | 
17 | CC(C)(C)c1cc(O)c(C(C)(C)C)cc1O | inactive |  |  |  |  |  |  |  |  |  |  |  |  |  |  |  |  | 
18 | Cn1c(=O)c2c(ncn2CC(O)CO)n(C)c1=O (stereo not drawn) | inactive | inactive | inactive | -1.09% | inactive | inactive | inactive | inactive | inactive | inactive | inactive | inactive |  |  |  |  |  | 
19 | NC(=S)N/N=C/c1cccnc1 | inactive | inactive | inactive | -5.63% | inactive | inactive | inactive | inactive | 17.4 µM (active) | inactive | inactive | inactive |  |  |  |  |  | 
20 | CCOc1nc2cccc(C(=O)O)c2n1Cc1ccc(-c2ccccc2-c2nn[nH]n2)cc1 | inactive | inactive | inactive | -0.587% |  |  |  |  |  | inactive |  |  |  |  |  |  |  | 
21 | O=C(c1ccccc1)c1ccc2n1CCC2C(=O)O (stereo not drawn) | inactive | inactive | inactive | 4.49% | inactive | inactive | inactive |  |  | inactive | inactive | inactive |  |  |  |  |  | 
22 | CN1CCC[C@@H]1c1cccnc1 | inactive | inactive | inactive | -0.0949% | inactive | inactive | inactive |  | inactive | inactive |  | 38.9 µM (active) |  |  |  |  |  | 
